# Measurements taken from PubChem BioAssay (EPA / NIEHS).
# Records with an inconclusive call do not appear. The source made the active and inactive calls. The calls were made as follows: active = hit-call score of the fitted dose curve at least 0.9, where 1 is the maximum; inconclusive = response in the unintended direction; inactive = score below 0.9.
# Biological target: Estrogen receptor (Homo sapiens) (UniProt P03372)
# Test: OT_ER_ERaERa_0480: Odyssey Thera (OT) 8-hour HEK293T Protein-Complementation Assay for Estrogen Receptor-alpha/-alpha Homodimer (AID 2283351);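 also: rise in fluorescence from reassembled reporter fragments on ERα LBD homodimer in nucleus or whole cell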
# Procedure, shortened: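 The readout is complementation of fragments fused to the human ER alpha ligand-binding domain (aa 310-547), stably expressed in HEK293T cells. After 8 h of exposure, the increase in nuclear/cytoplasmic fluorescence was measured by laser scanning cytometry and fitted relative to DMSO.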
# Sequence of Estrogen receptor (Homo sapiens) (P03372 whole entry, looked up, the tested form may be a part): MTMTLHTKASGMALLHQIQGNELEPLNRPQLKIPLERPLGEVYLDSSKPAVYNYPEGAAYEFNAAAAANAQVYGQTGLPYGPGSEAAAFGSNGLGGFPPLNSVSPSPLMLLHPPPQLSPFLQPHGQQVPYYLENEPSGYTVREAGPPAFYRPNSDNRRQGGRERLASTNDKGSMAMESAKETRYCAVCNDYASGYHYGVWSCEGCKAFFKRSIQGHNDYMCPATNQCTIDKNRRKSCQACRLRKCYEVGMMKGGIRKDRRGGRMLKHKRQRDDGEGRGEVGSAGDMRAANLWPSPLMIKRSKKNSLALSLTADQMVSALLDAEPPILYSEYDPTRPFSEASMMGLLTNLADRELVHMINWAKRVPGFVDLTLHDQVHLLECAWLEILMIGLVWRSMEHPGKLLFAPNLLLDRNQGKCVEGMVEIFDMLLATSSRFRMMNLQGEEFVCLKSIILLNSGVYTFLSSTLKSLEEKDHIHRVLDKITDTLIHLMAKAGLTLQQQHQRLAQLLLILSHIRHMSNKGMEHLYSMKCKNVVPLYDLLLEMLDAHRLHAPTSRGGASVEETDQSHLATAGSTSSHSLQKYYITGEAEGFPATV
Compound,outcome,AC50
CCCCCCCCC=O,inactive,
CC(=O)C=CC1=C(C)CCCC1(C)C,inactive,
NC(=O)Nc1ccc(Cl)cc1,inactive,
CC(=O)OCCOC(C)=O,inactive,
O=Nc1ccc(Nc2ccccc2)cc1,inactive,
CCCCCCCCCC=O,inactive,
NCCCN1CCOCC1,inactive,
CN(C)CCCN,inactive,
CC(C)(C)C(=O)c1ccccc1,inactive,
BrC1CCC(Br)C(Br)CCC(Br)C(Br)CCC1Br (centres undefined),inactive,
Cc1ccc(S)cc1,inactive,
CC(C)c1cccc(O)c1,inactive,
CCC/C=C/C=O,inactive,
OCCN1CCNCC1,inactive,
CCCCCCCCCCCCCC(=O)O,inactive,
O=C1c2ccccc2C(=O)N1SC1CCCCC1,inactive,
CC(=O)OCCC(C)CC(C)(C)C (centres undefined),inactive,
CCN(CC)c1ccc2c(-c3ccccc3C(=O)O)c3ccc(=[N+](CC)CC)cc-3oc2c1,,12.2 µM (active)
CC1COc2ccccc2N1C(=O)C(Cl)Cl (centres undefined),inactive,
CCCCCCCCC,inactive,
c1ccc(CCCc2ccccn2)cc1,inactive,
C=C(C)C(=O)O,inactive,
CCCCc1ccc(N)cc1,inactive,
CC(C)(N)CO,inactive,

# Biological target: Androgen Receptor/SRC-1 Co-activator, AR (gene 367) (UniProt P10275)
# Sequence (P10275 whole entry, looked up): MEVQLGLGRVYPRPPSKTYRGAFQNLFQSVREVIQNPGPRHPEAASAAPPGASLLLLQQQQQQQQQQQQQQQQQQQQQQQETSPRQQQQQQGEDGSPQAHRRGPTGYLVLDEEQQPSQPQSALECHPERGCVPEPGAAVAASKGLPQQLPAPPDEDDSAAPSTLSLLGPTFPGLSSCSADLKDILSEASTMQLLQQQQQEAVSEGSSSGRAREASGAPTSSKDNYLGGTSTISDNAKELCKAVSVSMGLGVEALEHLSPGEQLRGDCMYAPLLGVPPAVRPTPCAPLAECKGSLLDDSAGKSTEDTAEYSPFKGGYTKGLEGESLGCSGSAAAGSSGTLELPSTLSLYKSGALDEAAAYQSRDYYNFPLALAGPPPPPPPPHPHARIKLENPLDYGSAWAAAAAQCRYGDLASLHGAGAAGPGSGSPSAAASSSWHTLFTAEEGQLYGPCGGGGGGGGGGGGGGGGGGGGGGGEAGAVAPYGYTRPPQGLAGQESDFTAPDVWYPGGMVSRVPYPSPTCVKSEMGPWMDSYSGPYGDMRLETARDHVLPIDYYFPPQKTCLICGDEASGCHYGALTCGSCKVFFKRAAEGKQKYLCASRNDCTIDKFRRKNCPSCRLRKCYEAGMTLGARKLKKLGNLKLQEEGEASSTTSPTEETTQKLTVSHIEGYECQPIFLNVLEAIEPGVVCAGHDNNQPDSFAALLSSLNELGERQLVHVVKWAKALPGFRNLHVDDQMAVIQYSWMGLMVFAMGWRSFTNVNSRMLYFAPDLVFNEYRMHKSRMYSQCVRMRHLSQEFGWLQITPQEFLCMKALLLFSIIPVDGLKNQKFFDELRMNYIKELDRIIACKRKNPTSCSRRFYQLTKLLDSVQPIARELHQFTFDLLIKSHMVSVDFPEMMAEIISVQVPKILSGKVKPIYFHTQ
# Test: OT_AR_ARSRC1_0960: Odyssey Thera (OT) 16-hour HEK293T Protein-Complementation Assay for Androgen Receptor/SRC-1 Co-activator (AID 2283353);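 also: actives raise the signal above DMSO so potency reflects increased AR and SRC-1 complex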
# Procedure, shortened: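 HEK293T cells stably expressing AR and SRC-1 fused to Venus YFP fragments, imaged 16 h after dosing. Nuclear/cytoplasmic fluorescence ratio at 488 nm from at least 400 cells per image; gain of signal relative to DMSO.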
Compound,outcome,AC50
CCCCC[Si](OCC)(OCC)OCC,inactive,
O=Nc1ccc(Nc2ccccc2)cc1,,14.2 µM (active)
CCCCCCCCCCCCCOS(=O)(=O)O,inactive,
NCCCN1CCOCC1,inactive,
BrC1CCC(Br)C(Br)CCC(Br)C(Br)CCC1Br (centres undefined),,19.6 µM (active)
CCC/C=C/C=O,inactive,
CCCCCCCCCCCCCCCC(=O)OC[C@H](O)[C@H]1OC(=O)C(O)=C1O,inactive,

# Biological target: Androgen Receptor/SRC-1 Co-activator, AR (gene 367) (UniProt P10275)
# Test: OT_AR_ARSRC1_0480: Odyssey Thera (OT) 8-hour HEK293T Protein-Complementation Assay for Androgen Receptor/SRC-1 Co-activator (AID 2283354);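 also: hits raise the complementation signal above DMSO so AC50 marks enhancers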
# Procedure, shortened: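 HEK293T cells stably expressing AR and SRC-1 fused to split Venus YFP fragments via (Gly4Ser)2 linkers were read 8 h after compound dosing. Complementation was imaged at 488 and 635nm, and nuclear/cytoplasmic fluorescence ratio (488nm) was taken over ≥400 cells; gain-of-signal versus DMSO.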
Compound,outcome,AC50
CCCCC[Si](OCC)(OCC)OCC,inactive,
O=Nc1ccc(Nc2ccccc2)cc1,,11 µM (active)
CCCCCCCCCCCCCOS(=O)(=O)O,inactive,
NCCCN1CCOCC1,inactive,
BrC1CCC(Br)C(Br)CCC(Br)C(Br)CCC1Br (centres undefined),inactive,
CCC/C=C/C=O,inactive,
CCCCCCCCCCCCCCCC(=O)OC[C@H](O)[C@H]1OC(=O)C(O)=C1O,inactive,

# Biological target: Estrogen receptor (Homo sapiens) + Estrogen receptor beta (Homo sapiens) (UniProt P03372+Q92731)
# Sequence (P03372 whole entry, looked up, the tested form may be a part): as the sequence (P03372 whole entry, looked up, the tested form may be a part) above
# Sequence (Q92731 whole entry, looked up, the tested form may be a part): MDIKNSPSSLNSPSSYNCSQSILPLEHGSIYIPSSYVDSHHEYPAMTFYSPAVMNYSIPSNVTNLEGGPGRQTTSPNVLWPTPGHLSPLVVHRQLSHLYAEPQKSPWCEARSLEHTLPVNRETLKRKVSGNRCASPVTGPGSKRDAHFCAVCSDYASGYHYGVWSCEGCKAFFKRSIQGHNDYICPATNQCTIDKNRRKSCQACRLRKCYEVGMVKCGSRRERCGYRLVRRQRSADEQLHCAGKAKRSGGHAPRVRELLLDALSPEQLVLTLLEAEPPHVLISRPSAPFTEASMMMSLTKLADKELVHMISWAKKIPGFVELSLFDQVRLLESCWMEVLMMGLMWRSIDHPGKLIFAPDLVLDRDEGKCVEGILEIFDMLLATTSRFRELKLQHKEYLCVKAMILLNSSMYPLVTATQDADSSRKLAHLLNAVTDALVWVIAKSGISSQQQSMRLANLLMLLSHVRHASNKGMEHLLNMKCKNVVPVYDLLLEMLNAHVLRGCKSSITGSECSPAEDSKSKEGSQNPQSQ
# Test: OT_ER_ERaERb_1440: Odyssey Thera (OT) 24-hour HEK293T Protein-Complementation Assay for Estrogen Receptor-alpha/-beta Homodimer (AID 2283356);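 also: heteromer of ER alpha and ER beta binding domains; hits raise reporter fluorescence and both agonists and antagonists give an increase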
# Procedure, shortened: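 Heterodimerisation of ERα (aa 310-547) and ERβ (aa 263-489) ligand binding domains was tracked as fluorescence gain in stably transfected HEK293T cells following 24 h dosing, normalised to DMSO controls.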
Compound,outcome,AC50
CCCCCCCCC=O,inactive,
NC(=O)Nc1ccc(Cl)cc1,inactive,
CC(=O)OCCOC(C)=O,inactive,
O=Nc1ccc(Nc2ccccc2)cc1,inactive,
CCCCCCCCCC=O,inactive,
NCCCN1CCOCC1,inactive,
BrC1CCC(Br)C(Br)CCC(Br)C(Br)CCC1Br (centres undefined),,60.4 µM (active)
Cc1ccc(S)cc1,inactive,
CC(C)c1cccc(O)c1,inactive,
CCC/C=C/C=O,inactive,
OCCN1CCNCC1,inactive,
CCCCCCCCCCCCCC(=O)O,inactive,
OCCOCCOCCOCCO,inactive,
CCCCOCCOCCOCCOCCO,inactive,
CCN(CC)c1ccc2c(-c3ccccc3C(=O)O)c3ccc(=[N+](CC)CC)cc-3oc2c1,,12 µM (active)
CC1COc2ccccc2N1C(=O)C(Cl)Cl (centres undefined),inactive,
CCCCCCCCC,inactive,
c1ccc(CCCc2ccccn2)cc1,inactive,
C=C(C)C(=O)O,inactive,
CCCCc1ccc(N)cc1,,39.6 µM (active)
CC(C)(N)CO,inactive,
